In the supplement of paper PMC9897528 one finds growth inhibition data, which are given here for 23 compounds.

In the experiment the test system is Scedosporium aurantiacum CBS 136046. Kind of experiment: growth inhibition relative to DMSO control (OD600); higher = more antifungal activity, active = 80 or more; extreme values may be limits of the assay. To be noted: 5 µM; 72 h; 37 °C.

A number with no mark means an inactive call.
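Also: conidia screened in RPMI 1640 medium under 5% CO2, growth read by spectrophotometer, medium with 0.5% DMSO serving as the untreated reference.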

Consider `CNCC(=O)OCc1cccnc1N(C)C(=O)OC(C)[n+]1cnn(C[C@](O)(c2cc(F)ccc2F)[C@@H](C)c2nc(-c3ccc(C#N)cc3)cs2)c1` (stereo partly drawn), for which the growth inhibition was 59.5%. Then `O=C(Nc1[nH]c(=O)ncc1F)c1ccccc1`, with 5.77%; and `Cc1ncc([N+](=O)[O-])n1CC(O)CN1CCOCC1` (stereo not drawn), with 31%; and `O=C(Nc1ccccc1C(=O)O)c1cccc(Oc2ccccc2)c1`, with 0.169%. For `C[C@H]1[C@@H](c2cccc(C(F)(F)F)c2)OC(=O)N1C(=O)NCc1cncc2ccccc12`, the growth inhibition was 11.5%.

On to `O=C(Nc1nnc(-c2ccccc2)o1)c1ccc(F)cc1`, for which the growth inhibition is 31.3%.

`CC(C)c1cc2c(cc1S(=O)(=O)O)[C@@]1(C)CCC[C@@](C)(C(=O)O)[C@@H]1CC2`: the growth inhibition was 30%. Take `CC1CCc2c(N3CCC(O)CC3)c(F)cc3c(=O)c(C(=O)O)cn1c23` (stereo not drawn): the growth inhibition was 16.2%. Turning to `CCc1cc(Nc2cc(=O)n(CCN3CCN(C(=O)c4ccccc4)CC3)c(=O)[nH]2)ccc1C`, the growth inhibition is 0%. As to `Nc1nc(=O)[nH]cc1F`, the growth inhibition was 0.0511%. Take `CC(C)(C)c1cc(C(=O)/C(C#N)=N/Nc2cccc(Cl)c2)no1`: the growth inhibition was 35.3%. With `CN(C)CCCNC(=O)c1ccc(-c2cc(O)c3ncccc3c2)cc1` the figure was 11.4%; with `CCC(C)(C)c1ccc(CC(C)CN2C[C@@H](C)O[C@@H](C)C2)cc1` (stereo partly drawn), 84.7% (active). Then `CC1(C)C[C@H]1C(=O)N/C(=C\CCCCSC[C@@H](N)C(=O)O)C(=O)O`, with 4.68%.

`CCNC(=O)Nc1cc2c(-c3ccnc(C)c3)ccc(CNC(=O)OC)c2cn1`: the growth inhibition is 13.3%. As for `O=C(O)[C@H]1C2CCC(CC2)[C@@H]1Nc1nc(-c2c[nH]c3ncc(F)cc23)ncc1F`, the growth inhibition is 10.2%. With `C[C@H](c1cccc2ccccc12)N(C)Cc1ccccc1` the figure was 14.5%; with `COc1ccc2c(c1OC)C(=O)OC2C1c2c(cc3c(c2OC)OCO3)CCN1C` (stereo not drawn), 14.1%; with `O=S(=O)(Nc1cccc2cccnc12)c1ccccc1`, 13.6%. Turning to `CCc1nc(N)nc(N)c1C#CC(C)c1cc(OC)cc(-c2ccncc2)c1` (stereo not drawn), the growth inhibition is 48.8%.

As for `CCN(CC)S(=O)(=O)c1ccc(Cl)c(C(=O)Nc2sc3c(c2C#N)CCCC3)c1`, the growth inhibition was 25.7%. `Nc1cccc(-c2nc(N)nc(NC3Cc4ccccc4C3)n2)c1`: the growth inhibition is 21.5%.

For the compound `NC(=O)c1nccn([C@@H]2O[C@H](CO)[C@@H](O)[C@H]2O)c1=O`, the growth inhibition was 2%.
